In PubChem BioAssay AID651744 (Broad Institute, 2012):
Screen size: about 5,600 compounds; about 3,100 (55%) were called active. About 3% were inconclusive and are not listed.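 How the source made its calls: active means mean loss of cell viability signal at or above a set limit, and enough replicates individually reaching it; inconclusive means meets only the mean limit or only the replicate share; inactive means meets neither condition.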 The set was probably picked from earlier hits. The list is a sample of the results.

Assay: NIH/3T3 fibroblast cytotoxicity, confirmation, cytotoxicity control, cell-based, cherry-pick, single point, set 2 (AID 651744);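 further: 0% = median of neutral control wells and 100% = median of positive control wells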
Conditions: NIH/3T3 viability, CellTiter-Glo ATP luminescence, 90 h; at 24.9 µM; stronger effect = higher value

Compound | inhibition
CC(C)C#Cc1ccc([C@H]2[C@H](CO)N3CCCCN(C(=O)NC(C)C)C[C@@H]23)cc1 | 50% (active)
O=C(Nc1ccccc1F)N1CCCCN2[C@H](CO)[C@@H](c3ccc(-c4cccnc4)cc3)[C@H]2C1 | 14.6% (inactive)
C[C@@H]1CN([C@H](C)CO)C(=O)c2cccc(NC(=O)NC3CCCCC3)c2O[C@H]1CN(C)Cc1ccc(C(F)(F)F)cc1 | 106% (active)
O=C(c1cccnc1)N1CCCCN2[C@@H](CO)[C@H](c3ccc(C#Cc4ccccc4)cc3)[C@@H]2C1 | 66.5% (active)
C[C@@H]1CN([C@@H](C)CO)S(=O)(=O)c2ccc(C#Cc3ccc(F)cc3)cc2O[C@H]1CN(C)S(C)(=O)=O | 64.1% (active)
C[C@@H]1CCCCO[C@H](CN(C)Cc2ccc(C(F)(F)F)cc2)[C@H](C)CN([C@H](C)CO)C(=O)c2cc(NC(=O)Nc3ccc(F)cc3)ccc2O1 | -19.7% (inactive)
C[C@@H](O)C#Cc1ccc([C@@H]2[C@H](CO)N3CCCCN(S(=O)(=O)c4ccccc4)C[C@@H]23)cc1 | 3.32% (inactive)
COc1ccccc1C#Cc1ccc([C@H]2[C@H](CO)N3CCCCN(C(=O)C4CCC4)C[C@@H]23)cc1 | 105% (active)
C[C@@H]1CN([C@@H](C)CO)C(=O)c2cc(NC(=O)Nc3cccc4ccccc34)ccc2O[C@@H](C)CCCCO[C@H]1CN(C)Cc1ccccc1 | 104% (active)
N#C[C@@H]1[C@@H](c2ccc(C#Cc3cccc(F)c3)cc2)[C@@H](CO)N1C(=O)C1CCC1 | 22.8% (inactive)
C[C@H](O)C#Cc1ccc([C@H]2[C@H]3CN(S(=O)(=O)Cc4ccccc4)CCCCN3[C@H]2CO)cc1 | 30.3% (active)
O=C(C1CC1)N1CCCCN2[C@H](CO)[C@H](c3ccc(-c4cccc(F)c4)cc3)[C@H]2C1 | 56.9% (active)
O=C(Cc1ccccc1)N1CC[C@H]2[C@H](CO)Nc3ccc(-c4ccccc4F)cc3[C@H]21 | 48.1% (active)
C[C@H](CO)N1C[C@H](C)[C@H](CN(C)Cc2ccc(-c3ccccc3)cc2)Oc2ccc(NC(=O)Nc3ccc(F)cc3)cc2CC1=O | 103% (active)
CCCNC(=O)N(C)C[C@@H]1Oc2ncc(C#Cc3ccccc3F)cc2C(=O)N([C@@H](C)CO)C[C@H]1C | 41.6% (active)
C[C@@H]1CN([C@H](C)CO)C(=O)c2cc(NS(C)(=O)=O)ccc2O[C@@H](C)CCCCO[C@H]1CN(C)S(=O)(=O)c1cn(C)cn1 | -25.6% (inactive)
C[C@H]1CCCCO[C@H](CN(C)Cc2ccccc2)[C@@H](C)CN([C@@H](C)CO)C(=O)c2cc(NC(=O)NC3CCCCC3)ccc2O1 | 102% (active)
C[C@H](CO)N1C[C@H](C)[C@H](CN(C)S(=O)(=O)c2ccc(F)cc2)OCCCC[C@H](C)Oc2ccc(NS(=O)(=O)c3ccc(Cl)cc3)cc2C1=O | 18.4% (inactive)
CN1C(=O)c2cc(NC(=O)c3cnccn3)ccc2OC[C@@H]2O[C@H](CC(=O)N[C@@H]3CCN(Cc4ccccc4)C3)CC[C@@H]21 | -11.4% (inactive)
C[C@@H]1CN([C@H](C)CO)S(=O)(=O)c2ccc(C#Cc3ccncc3)cc2O[C@@H]1CN(C)S(=O)(=O)c1ccc(F)cc1 | 27.4% (active)
C[C@@H]1CN([C@@H](C)CO)S(=O)(=O)c2ccc(/C=C/c3ccccc3)cc2O[C@H]1CN(C)Cc1ccccc1 | 72.5% (active)
C[C@@H]1CCCCO[C@H](CN(C)C(=O)Nc2ccc(C(F)(F)F)cc2)[C@H](C)CN([C@H](C)CO)C(=O)c2cc(NC(=O)Nc3ccc(C(F)(F)F)cc3)ccc2O1 | -27.4% (inactive)

Compound | inhibition
CNC[C@H]1OCCCC[C@@H](C)Oc2ccc(NS(C)(=O)=O)cc2C(=O)N([C@H](C)CO)C[C@H]1C | -29.3% (inactive)
C[C@@H]1CCCCO[C@H](CN(C)C(=O)NC2CCCCC2)[C@H](C)CN([C@H](C)CO)C(=O)c2cc(NC(=O)Nc3ccc(F)cc3)ccc2O1 | 1.83% (inactive)
OC[C@@H]1[C@H](c2ccc(C#CC3CC3)cc2)[C@@H]2CN(CCC(F)(F)F)CCCCN12 | 102% (active)
C[C@@H]1CN([C@@H](C)CO)C(=O)c2cc(NC(=O)Nc3cccc4ccccc34)ccc2O[C@H]1CN(C)Cc1ccc(Cl)c(Cl)c1 | 18.8% (inactive)
CC(=O)NC[C@@H]1[C@@H](c2ccc(-c3ccccc3F)cc2)[C@@H](CO)N1C(=O)C1CC1 | -15.5% (inactive)
C[C@H]1CN([C@@H](C)CO)C(=O)c2cccc(NS(=O)(=O)c3cn(C)cn3)c2O[C@@H]1CN(C)CC1CCCCC1 | 0.698% (inactive)
COc1ccc(NC(=O)N(C)C[C@@H]2OCCCC[C@@H](C)Oc3ccc(NS(=O)(=O)c4ccc(Cl)cc4)cc3C(=O)N([C@H](C)CO)C[C@H]2C)cc1 | -14.7% (inactive)
C[C@@H]1CN([C@H](C)CO)S(=O)(=O)c2ccc(-c3cccc(F)c3)cc2O[C@H]1CN(C)S(=O)(=O)c1ccc(F)cc1 | 60.5% (active)
CC(=O)N1CC[C@@H]2[C@H](CO)Nc3ccc(C#Cc4ccccc4F)cc3[C@@H]21 | 33.2% (active)
C[C@@H]1CCCCO[C@H](CN(C)Cc2ccccc2)[C@@H](C)CN([C@@H](C)CO)C(=O)c2cc(NC(=O)Nc3ccc(F)cc3)ccc2O1 | 103% (active)
COc1ccc(CN(C)C[C@H]2OCCCC[C@H](C)Oc3ccc(NC(=O)Nc4ccc5c(c4)OCO5)cc3C(=O)N([C@H](C)CO)C[C@@H]2C)cc1 | 103% (active)
CCCC#Cc1ccc([C@H]2[C@H](CO)N3CCCCN(C(=O)c4ccc5c(c4)OCO5)C[C@@H]23)cc1 | 85.9% (active)
C[C@@H]1CN([C@H](C)CO)C(=O)c2cc(C#Cc3ccccn3)cnc2O[C@H]1CN(C)Cc1ccccc1 | -11.5% (inactive)
COCC(=O)N(C)C[C@@H]1Oc2ncc(C#Cc3ccccc3OC)cc2C(=O)N([C@@H](C)CO)C[C@H]1C | 34.8% (active)
C[C@H](CO)N1C[C@H](C)[C@H](CN(C)S(=O)(=O)c2ccccc2)Oc2ncc(-c3cccc(C(F)(F)F)c3)cc2C1=O | 41.1% (active)
N#Cc1ccc(-c2ccc3c(c2)[C@@H]2[C@@H](CCN2C(=O)Cc2ccncc2)[C@@H](CO)N3)cc1 | 14.4% (inactive)
C[C@H](CO)N1C[C@H](C)[C@@H](CN(C)C(=O)C2CCCCC2)Oc2cc(-c3ccccc3)ccc2S1(=O)=O | 33.8% (active)
C[C@H](CO)N1C[C@H](C)[C@H](CN(C)Cc2cccnc2)Oc2cc(C#CC3CCCC3)ccc2S1(=O)=O | 104% (active)
COc1ccc(C#Cc2ccc([C@@H]3[C@@H](CO)N4CCCCN(C(=O)c5ccncc5)C[C@@H]34)cc2)cc1 | 97.5% (active)
C[C@H]1CN([C@@H](C)CO)S(=O)(=O)c2ccc(C#CC3CCCC3)cc2O[C@H]1CN(C)C(=O)Cc1ccncc1 | 103% (active)
C[C@@H]1CN([C@@H](C)CO)S(=O)(=O)c2ccc(C#Cc3ccc(F)cc3)cc2O[C@H]1CN(C)C(=O)c1ccccn1 | 92.1% (active)
C[C@@H]1CN([C@@H](C)CO)C(=O)Cc2cc(NC(=O)C3CCCCC3)ccc2O[C@@H]1CN(C)Cc1ccc(C(=O)Nc2ccccc2N)cc1 | 59.4% (active)

Compound | inhibition
CC(C)(O)C#Cc1ccc([C@@H]2[C@H](CO)N3CCCCN(C(=O)c4cccc(F)c4)C[C@@H]23)cc1 | 1.66% (inactive)
COc1ccccc1-c1ccc2c(c1)O[C@H](CN(C)S(=O)(=O)c1ccc(C)cc1)[C@@H](C)CN([C@H](C)CO)S2(=O)=O | 31.1% (active)
CC(C)(C)[S@@](=O)N1Cc2cc(C(=O)NCc3ccc4c(c3)OCO4)nc(-c3cccc(-c4ccccc4)c3)c2[C@H]1CCO | 49% (active)
COc1ccc(-c2ccc([C@H]3[C@H]4CN(C(=O)c5ccc6c(c5)OCO6)CCCCN4[C@H]3CO)cc2)cc1 | 67.5% (active)
C[C@@H]1CN([C@H](C)CO)S(=O)(=O)c2ccc(C3=CCCC3)cc2O[C@H]1CN(C)Cc1ccccc1F | 106% (active)
COc1ccccc1NC(=O)N1CCCCN2[C@H](C1)[C@H](c1ccc(-c3ccccc3)cc1)[C@@H]2CO | 14.8% (inactive)
COc1cccc(S(=O)(=O)N2CCCCN3[C@H](C2)[C@H](c2ccc(C#CC(C)C)cc2)[C@@H]3CO)c1 | 26.4% (inactive)
O=S(=O)(Cc1ccccc1)N1CCCCN2[C@@H](CO)[C@H](c3ccc(-c4ccccc4)cc3)[C@@H]2C1 | 106% (active)
CC(C)CC#Cc1ccc2c(c1)O[C@H](CN(C)S(=O)(=O)c1cccc(F)c1)[C@@H](C)CN([C@@H](C)CO)S2(=O)=O | 105% (active)
C[C@H](CO)N1C[C@H](C)[C@H](CN(C)C(=O)C2CCCCC2)Oc2ncc(C#Cc3cccc(F)c3)cc2C1=O | 92.3% (active)
CC(=O)N(C)C[C@H]1Oc2cc(C#CCN(C)C)ccc2S(=O)(=O)N([C@@H](C)CO)C[C@@H]1C | 16.1% (inactive)
C[C@@H]1CN([C@H](C)CO)C(=O)c2cccc(NC(=O)c3ccc(-c4nccs4)cc3)c2O[C@@H]1CN(C)C(=O)Nc1ccc(C(F)(F)F)cc1 | 44% (active)
COc1ccc(S(=O)(=O)Nc2ccc3c(c2)C(=O)N([C@H](C)CO)C[C@@H](C)[C@@H](CN(C)CC2CCCCC2)OCCCC[C@@H](C)O3)cc1 | 107% (active)
O=S(=O)(c1ccccc1)N1CC[C@@H]2[C@H]1c1cc(C#Cc3cccc(F)c3)ccc1N[C@@H]2CO | 72.4% (active)
CN(C)C(=O)c1ccc(-c2ccc([C@H]3[C@@H](CO)N4CCCCN(CC5CC5)C[C@H]34)cc2)cc1 | -3.83% (inactive)
C[C@H](CO)N1C[C@H](C)[C@H](CN(C)Cc2ccc(C(F)(F)F)cc2)Oc2ccc(NS(=O)(=O)c3ccc(Cl)cc3)cc2C1=O | 101% (active)
C[C@@H]1CN([C@H](C)CO)S(=O)(=O)c2ccc(C#C[C@@H](C)O)cc2O[C@@H]1CN(C)Cc1ccc(-c2ccccc2)cc1 | 105% (active)
CCC(=O)N1CC[C@@H]2[C@@H](CO)N(C)c3ccc(-c4cccc(OC)c4)cc3[C@@H]21 | -5.88% (inactive)
CS(=O)(=O)N1[C@@H](C#N)[C@H](c2ccc(C#CC3CCCCC3)cc2)[C@@H]1CO | 75.2% (active)
C[C@H]1CN([C@@H](C)CO)S(=O)(=O)c2ccc(C3=CCCC3)cc2O[C@@H]1CN(C)Cc1ccccc1 | 103% (active)
